Laboratory results reported in PubChem BioAssay AID1159580 (chemical genetic matrix, 2015).
Where “and” joins values, the source holds several entries; their conditions need not be identical. Equal values may be shown once. About 2,000 (36%) of roughly 5,500 compounds were called active. About 18% were inconclusive and are not listed. Rule as the data show it: active = normalized growth mostly below about 0.91 (no sharp cut-off); inconclusive = no clear call, values can overlap the other calls; inactive = mostly above about 0.92. Some of the results follow.

Assay: chemical genetic growth profiling, strain panel (AID 1159580);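 also: tested at 20 µM; growth read once vehicle control cultures reached saturation at 30 °C; 1 = growth at the plate median or of vehicle wells; lower values mean less growth of the strain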
Details: S. cerevisiae deletion strains, growth OD

Measured: normalized growth

NS(=O)(=O)c1cc2c(cc1Cl)NC(C1CC3C=CC1C3)NS2(=O)=O (stereo unspecified)
inactive: locus YAL013W, strain DEP1, stronger effect = lower value 1 | locus YAL021C, strain ccr4, stronger effect = lower value 1 | locus YAL026C, strain drs2, stronger effect = lower value 0.99 | locus YAL030W, strain snc1, stronger effect = lower value 0.99 | locus YAL040C, strain CLN3, stronger effect = lower value 0.979 | locus YBL061C, strain skt5, stronger effect = lower value 1 | locus YBR009C, strain hhf1, stronger effect = lower value 0.982 | locus YBR021W, strain FUR4, stronger effect = lower value 1.03 | locus YBR023C, strain chs3, stronger effect = lower value 0.991 | locus YBR171W, strain sec66, stronger effect = lower value 0.981 | locus YBR229C, strain ROT2, stronger effect = lower value 0.96 | locus YBR231C, strain swc5, stronger effect = lower value 0.989 | locus YBR279W, strain paf1, stronger effect = lower value 0.996 | locus YCL011C, strain gbp2, stronger effect = lower value 0.989 | locus YCL016C, strain dcc1, stronger effect = lower value 0.995 | locus YCL029C, strain bik1, stronger effect = lower value 0.941 | locus YCL061C, strain MRC1 (second series), stronger effect = lower value 0.99 | locus YCL061C, strain MRC1, stronger effect = lower value 0.991 | locus YCL069W, strain vba3, stronger effect = lower value 0.997 | locus YCR088W, strain abp1, stronger effect = lower value 0.991 | locus YDL005C, strain med2, stronger effect = lower value 0.983 | locus YDL035C, strain GPR1, stronger effect = lower value 1.01 | locus YDL040C, strain nat1, stronger effect = lower value 0.994 | locus YDL074C, strain BRE1, stronger effect = lower value 1.01 | locus YDL101C, strain DUN1, stronger effect = lower value 0.967 | locus YDL134C, strain PPH21, stronger effect = lower value 0.99 | locus YDL185W, strain tfp1, stronger effect = lower value 0.959 | locus YDL192W, strain arf1, stronger effect = lower value 0.992 | locus YDR001C, strain nth1, stronger effect = lower value 0.985 | locus YDR069C, strain doa4, stronger effect = lower value 1.01 | locus YDR101C, strain arx1, stronger effect = lower value 1 | locus YDR137W, strain rgp1, stronger effect = lower value 1.01 | locus YDR150W, strain NUM1, stronger effect = lower value 0.981 and 1 | locus YDR159W, strain sac3, stronger effect = lower value 0.987 | locus YDR162C, strain NBP2, stronger effect = lower value 0.911 | locus YDR195W, strain ref2 0.963 | locus YDR297W, strain sur2, stronger effect = lower value 0.991 | locus YDR318W, strain mcm21, stronger effect = lower value 1.02 | locus YDR334W, strain swr1, stronger effect = lower value 0.995 | locus YDR335W, strain msn5, stronger effect = lower value 0.991 | locus YDR363W, strain ESC2, stronger effect = lower value 0.956 | locus YDR388W, stronger effect = lower value 1 | locus YDR392W, strain spt3, stronger effect = lower value 0.924 | locus YDR502C, strain sam2, stronger effect = lower value 0.978 | locus YEL003W, strain gim4, stronger effect = lower value 0.997 | locus YEL037C, strain rad23, stronger effect = lower value 0.999 | locus YEL061C, strain CIN8 (second series), stronger effect = lower value 0.984 | locus YEL061C, strain CIN8, stronger effect = lower value 0.989 | locus YER002W, strain NOP16, stronger effect = lower value 0.987 | locus YER015W, strain faa2, stronger effect = lower value 0.994 | locus YER016W, strain bim1, stronger effect = lower value 0.994 | locus YER110C, stronger effect = lower value 0.937 | locus YER111C, strain swi4, stronger effect = lower value 0.98 | locus YER155C, strain BEM2 (second series), stronger effect = lower value 0.974 | locus YER155C, strain BEM2, stronger effect = lower value 0.988 | locus YER167W, strain BCK2, stronger effect = lower value 1.04 | locus YFR010W, strain ubp6, stronger effect = lower value 0.988 | locus YGL078C, strain dbp3, stronger effect = lower value 0.986 | locus YGL086W, strain mad1, stronger effect = lower value 1.03 | locus YGL167C, strain pmr1, stronger effect = lower value 0.987 | locus YGL173C, strain kem1, stronger effect = lower value 0.994 | locus YGL227W, strain vid30, stronger effect = lower value 0.978 | locus YGL240W, strain doc1, stronger effect = lower value 0.977 | locus YGL248W, strain PDE1, stronger effect = lower value 0.979 | locus YGL253W, strain hxk2, stronger effect = lower value 0.995 | locus YGR078C, strain PAC10, stronger effect = lower value 1.01 | locus YGR135W, strain pre9, stronger effect = lower value 0.987 | locus YGR229C, strain SMI1, stronger effect = lower value 0.998 | locus YGR252W, strain gcn5, stronger effect = lower value 1.07 | locus YHR013C, strain ard1, stronger effect = lower value 0.962 | locus YHR027C, strain rpn1, stronger effect = lower value 0.993 | locus YHR030C, strain SLT2, stronger effect = lower value 1 and 1.02 | locus YHR079C, strain IRE1 (second series), stronger effect = lower value 1.01 | locus YHR079C, strain IRE1, stronger effect = lower value 1.02 | locus YHR094C, strain hxt1, stronger effect = lower value 0.998 | locus YHR129C, strain ARP1, stronger effect = lower value 0.994 | locus YHR142W, strain chs7, stronger effect = lower value 1 | locus YHR200W, strain rpn10, stronger effect = lower value 0.997 | locus YIL066C, strain RNR3, stronger effect = lower value 0.989 | locus YIL073C, strain SPO22, stronger effect = lower value 1.08 | locus YIL125W, strain kgd1, stronger effect = lower value 0.992 | locus YIR030C, strain dcg1, stronger effect = lower value 0.984 | locus YJL092W, strain hpr5, stronger effect = lower value 0.99 | locus YJL095W, strain BCK1 (second series), stronger effect = lower value 0.99 | locus YJL095W, strain BCK1, stronger effect = lower value 1.01 and 1.06 | locus YJL115W, strain asf1, stronger effect = lower value 0.997 | locus YJL129C, strain trk1, stronger effect = lower value 0.986 | locus YJL134W, strain LCB3, stronger effect = lower value 0.984 | locus YJL154C, strain vps35, stronger effect = lower value 0.988 | locus YJL164C, strain tpk1, stronger effect = lower value 0.997 | locus YJL166W, strain qcr8, stronger effect = lower value 0.997 | locus YJL168C, strain set2, stronger effect = lower value 0.992 | locus YJL187C, strain SWE1 (second series), stronger effect = lower value 0.975 | locus YJL187C, strain SWE1, stronger effect = lower value 0.989 | locus YJR043C, strain POL32, stronger effect = lower value 1.06 | locus YJR066W, strain TOR1, stronger effect = lower value 0.976
